Whole data set: some 33,000 sequences, median “E-score (-0.5 to 0.5)” near -0.011, cut for the highest 2% near 0.28. The list comes from a sample in which the highest values are over-represented; it also holds similar and randomly drawn sequences.

For this test, the target named is T1, Gcr1 (UniProt P07261).
T1 sequence: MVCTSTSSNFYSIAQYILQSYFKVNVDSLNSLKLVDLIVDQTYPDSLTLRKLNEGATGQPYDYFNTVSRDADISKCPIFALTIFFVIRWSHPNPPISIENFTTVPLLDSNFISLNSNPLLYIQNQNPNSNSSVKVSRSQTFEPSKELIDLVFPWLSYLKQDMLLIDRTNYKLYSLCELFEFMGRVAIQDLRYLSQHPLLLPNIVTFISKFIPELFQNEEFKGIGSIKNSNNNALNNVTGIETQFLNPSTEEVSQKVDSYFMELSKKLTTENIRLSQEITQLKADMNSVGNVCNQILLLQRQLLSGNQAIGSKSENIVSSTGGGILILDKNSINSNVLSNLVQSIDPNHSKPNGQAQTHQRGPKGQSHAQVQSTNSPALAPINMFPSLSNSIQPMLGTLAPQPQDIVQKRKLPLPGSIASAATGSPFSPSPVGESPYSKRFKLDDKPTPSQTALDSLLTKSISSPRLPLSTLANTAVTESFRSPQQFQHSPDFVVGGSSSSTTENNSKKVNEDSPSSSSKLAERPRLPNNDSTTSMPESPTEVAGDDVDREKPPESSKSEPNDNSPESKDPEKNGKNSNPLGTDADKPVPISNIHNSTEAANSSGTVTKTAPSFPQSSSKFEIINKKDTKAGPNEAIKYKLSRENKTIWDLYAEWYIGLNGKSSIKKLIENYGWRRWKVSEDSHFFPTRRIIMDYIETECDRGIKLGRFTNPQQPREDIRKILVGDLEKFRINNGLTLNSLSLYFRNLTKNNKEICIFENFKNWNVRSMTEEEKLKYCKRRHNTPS
Briefly: PBM E-score (8-mer binding enrichment) (E-score (-0.5 to 0.5)); higher = stronger / more preferred TF binding. Particulars: protein concentration: 100 nM; construct: GST-full length. Here is the method:
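Universal 'all 10-mer' protein binding microarrays (Agilent AMADID 015681) probed with GST-tagged S. cerevisiae TFs (full-length or DBD) made by in vitro transcription/translation (PURExpress), about 100-200 nM. Bound TF was detected with fluorescent anti-GST. Each ungapped 8-mer (which stands for itself and its reverse complement) is scored by the PBM enrichment score (E-score), a modified Wilcoxon-Mann-Whitney statistic from -0.5 to +0.5, computed with the Universal PBM Analysis Suite. Scale: above 0.35 generally sequence-specific binding.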
As for CCCACTTA, the “PBM E-score” value stood at 0.0227.

For the sequence GCGGCCCC, the “PBM E-score” value is 0.19.

As for AGGCGCTA, the “PBM E-score” value was 0.0978.

For the sequence CGAGCCAA, the “PBM E-score” value came out at -0.00353.

Take CGACCCCC: the “PBM E-score” value is -0.203.

Regarding ACAGAGGT, the “PBM E-score” value was 0.0543.

As to AAGACTCC, the “PBM E-score” value was 0.0934.

With CAAAATTC, the “PBM E-score” value came out at 0.306.

With ACTTCCAC, the “PBM E-score” value is 0.261.

Turning to ATGGCGTG, the “PBM E-score” value stood at -0.0168.

As for GCTGACTA, the “PBM E-score” value was -0.0111.

Turning to ATAGCTGC, the “PBM E-score” value was determined as 0.285.

For CTTCCGGA, the “PBM E-score” value turned out to be 0.347.

Take GCACTAAA: the “PBM E-score” value came out at 0.0118.

As for ACTGGACA, the “PBM E-score” value amounted to 0.0644.

In the case of GACGCTGA, the “PBM E-score” value came to 0.301.

Turning to CCGGAAGA, the “PBM E-score” value was 0.043.

Consider AGCGTCTG, for which the “PBM E-score” value was 0.175.

Turning to GGTGCTTA, the “PBM E-score” value turned out to be 0.259.

In the case of CGGGCGTC, the “PBM E-score” value worked out at 0.307.

Regarding GGATCCAC, the “PBM E-score” value was determined as 0.302.

Turning to GGTTAACC, the “PBM E-score” value amounted to -0.194.

Turning to ACGGCTTC, the “PBM E-score” value came out at 0.238.

With CGGAGCAG, the “PBM E-score” value was 0.0182.

Consider TTCGCCAA, for which the “PBM E-score” value turned out to be 0.0203.

In the case of GAAGCCAC, the “PBM E-score” value turned out to be 0.417.

Consider AGGTAAAG, for which the “PBM E-score” value was -0.112.

Regarding CGATCGAC, the “PBM E-score” value was -0.154.

In the case of AAGAAACC, the “PBM E-score” value was determined as 0.0595.

Consider GAAGCACA, for which the “PBM E-score” value is 0.117.

Turning to CCCGACGG, the “PBM E-score” value was -0.158.

Consider ACGAAGCC, for which the “PBM E-score” value came to 0.428.

Take CGCCGCAC: the “PBM E-score” value was determined as 0.0199.

Turning to AGAAGAAT, the “PBM E-score” value came to 0.119.

Turning to GCACCCTA, the “PBM E-score” value amounted to 0.297.

ACAAAGCT: the “PBM E-score” value is 0.0432.

In the case of AAGCCTTC, the “PBM E-score” value was found to be -0.191.

Regarding AAGCTGCT, the “PBM E-score” value came to 0.185.

For the sequence CCGCCCGC, the “PBM E-score” value amounted to -0.0787.

For CTCCGGGA, the “PBM E-score” value is 0.00075.

With AGTCCGGA, the “PBM E-score” value is 0.0284.

For the sequence TACCAGAA, the “PBM E-score” value is 0.34.

For the sequence ATCAGATA, the “PBM E-score” value came out at -0.111.

As to AATTCCAC, the “PBM E-score” value amounted to 0.191.

As for GGGGGAGA, the “PBM E-score” value came to -0.233.

As for CACTAACG, the “PBM E-score” value stood at 0.00491.

Turning to ATAGGAAA, the “PBM E-score” value was -0.0777.

In the case of CATCCTGA, the “PBM E-score” value came to 0.292.

As to AGGATTCA, the “PBM E-score” value stood at -0.164.

CTTATAAC: the “PBM E-score” value is -0.0336.

For TAGCCTGA, the “PBM E-score” value stood at -0.232.

Turning to GGTGTGAA, the “PBM E-score” value turned out to be -0.0292.

As for CTATGCTA, the “PBM E-score” value was -0.075.

Regarding TGCTGCCA, the “PBM E-score” value amounted to -0.0494.

For AAAAGCTA, the “PBM E-score” value turned out to be -0.0743.

For the sequence GATGCGGA, the “PBM E-score” value was 0.033.

Take GGCAAACA: the “PBM E-score” value was -0.14.

GCGCTTCA: the “PBM E-score” value is -0.0425.

For the sequence GCTTCTTA, the “PBM E-score” value amounted to 0.338.

With CGCAGCTC, the “PBM E-score” value is 0.09.

As for AACTACTA, the “PBM E-score” value is 0.288.

Regarding ACGTCCCA, the “PBM E-score” value turned out to be -0.153.

On to TCCTATAA, for which the “PBM E-score” value was 0.334.

As to CGGAAGAA, the “PBM E-score” value was -0.0973.

For the sequence CACTGGAC, the “PBM E-score” value is 0.0576.

For the sequence ACACCCTA, the “PBM E-score” value stood at -0.021.

As to GATAGGAA, the “PBM E-score” value worked out at 0.208.

Regarding TAGCTGCA, the “PBM E-score” value is -0.0344.

Take TGGGCAAA: the “PBM E-score” value was -0.213.

As to GGGCACGA, the “PBM E-score” value was determined as 0.0341.

For the sequence AATAGCGC, the “PBM E-score” value stood at 0.0793.

Regarding GGCATCTA, the “PBM E-score” value is 0.347.

Turning to CGGGTCTA, the “PBM E-score” value is 0.0247.

With TATCCCCA, the “PBM E-score” value was 0.052.

Take CTTCCAAC: the “PBM E-score” value was 0.181.

On to ATCTGGAC, for which the “PBM E-score” value amounted to 0.133.

For the sequence CCCGTCTC, the “PBM E-score” value was -0.0723.

In the case of ACCACAAA, the “PBM E-score” value came to 0.236.

In the case of ATGGCTTA, the “PBM E-score” value stood at 0.0216.

Take CCTGCCTA: the “PBM E-score” value worked out at 0.00507.

Regarding CAGATTCA, the “PBM E-score” value is -0.0169.

On to AGTAGAAC, for which the “PBM E-score” value was found to be 0.0351.

As to AACCACTA, the “PBM E-score” value was 0.241.

For ATTAGGCG, the “PBM E-score” value was 0.309.

With GGTATCTA, the “PBM E-score” value came to 0.292.

For CCCAGTCC, the “PBM E-score” value is -0.0352.

Turning to ACCTCTAA, the “PBM E-score” value is 0.16.

The record behind these values is the supplement of paper PMC3334620.
